Inconclusive results are not listed. Activity calls are given as the source filed them. Calls come from the whole dose curve; as a rule, active = well fitted curve in the direction sought with a large enough effect; inconclusive = small, poorly fitted or top-dose-only effect, or another doubt; inactive = no such curve, though single readings can be large; an effect the other way counts as inactive or inconclusive.

The target in assay [1] is Phospholipid hydroperoxide glutathione peroxidase GPX4 (Homo sapiens) (UniProt P36969). As to the kind of experiment: Primary qHTS Assay for Inhibitors of Recombinant Selenoprotein Glutathione Peroxidase 4 (GPX4) (AID 1845192). Note: nearly all actives have a fitted effect of over 65% in size. The note with it: recombinant GPX4, GR-coupled NADPH fluorescence, 15 min; series mostly up to 50 µM. In a few lines: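 NADPH consumption followed by fluorescence at 340/450 nm, t=0 and after 15 min at room temperature. Reaction started with cumene hydroperoxide (0.5 mM final) after 30 min compound–GPX4 preincubation; final 200 nM GPX4, 100 nM GR, 1 mM GSH, 0.5 mM NADPH.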
On the technique in general: In qHTS, concentration-response curves come from the screen itself.

Assay [2] is described as follows: Quantitative High-Throughput drug screen in 47 multiple myeloma cell lines against the NCATS MIPE library collection: FR4_PLB cell viability assay (AID 1918924; note: nearly all actives have a fitted effect of over 35% in size; note: potency is the fitted concentration of half-maximal effect). The note with it: FR4_PLB myeloma cells viability, CellTiter-Glo ATP, 48 h; series mostly up to 45.8 µM. A digest of the protocol:
(§1)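 Myeloma cells (500 per well) were exposed to MIPE 4.0 compounds by pin transfer and incubated 48 hours at 37C, 5% CO2. Viability was read as ATP by CellTiter-Glo luminescence, normalised to DMSO (100%) and media-only (0%) wells.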
(In general: ATP-based viability assays read luminescence as a measure of living cells.)

Assay [3] is described as follows: Primary fluorescence-based thiol-reactive (MSTI) qHTS assay for identification of artifact compounds. (AID 1845221).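 Note: thiol-reactive compounds lower the probe fluorescence signal; nearly all actives have a fitted effect of over 65% in size.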 To be noted: MSTI thiol-reactivity probe, 1 h; series mostly up to 53.8 µM. In a few lines: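 qHTS titration of compound; 4 uM MSTI, PBS pH 7.4, 2% DMSO; 1 h RT, dark; fluorescence 525/598 nm; normalized to Acetyl-MSTI and MSTI; 4-parameter Hill fit.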

In assay [4] the test system is Nanoluciferase (engineered Oplophorus gracilirostris luciferase). In words: Primary Nanoluciferase (NLuc) qHTS assay for identification of artifact compounds. (AID 1845222).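 Note: NLuc secreted into diluted conditioned medium of S16 cells.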 To be noted: NLuc-conditioned medium, Nano-Glo luminescence, 5 min; series mostly up to 54.1 µM. In a few lines:
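NLuc from S16 cell medium (1:55) plus test compounds, 15 min, room temperature. Luminescence after Nano-Glo (1:100) addition, 5 min.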

The nature of assay [5]: Primary redox qHTS assay for identification of artifact compounds. (AID 1845223). The note with it: Amplex Red/HRP redox cycling with DTT, fluorescence; series mostly up to 53.8 µM. In a few lines: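 Redox-cycling detection via DTT (250 uM final) oxidation coupled to Amplex Red (25 uM)/HRP (250 mU/mL) in HBSS. 15 min preincubation plus 30 min after DTT, room temperature. Ex/Em 525/598 nm; 4-parameter Hill fit against DMSO and 10 uM DA3003.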

The target in assay [6] is Luciferin 4-monooxygenase (Photinus pyralis) (UniProt P08659). As to the kind of experiment: Primary firefly luciferase (FLuc) qHTS assay for identification of artifact compounds. (AID 1845220). Note: nearly all actives have a fitted effect of over 60% in size. Note: potency is the fitted concentration of half-maximal effect. To be noted: purified firefly luciferase, luminescence, 5 min; series mostly up to 54.1 µM. In a few lines:
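FLuc 10 nM; luciferin 10 uM; ATP 10 uM; Tris-acetate pH 7.6, Mg-acetate 10 mM; 15 min RT preincubation; 5 min reaction; luminescence.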

Assay [7] can be described thus: Quantitative High-Throughput drug screen in 47 multiple myeloma cell lines against the NCATS MIPE library collection: Delta47_JCRB cell viability assay (AID 1918925; note: nearly all actives have a fitted effect of over 45% in size; note: potency is the fitted concentration of half-maximal effect). The note with it: Delta47 myeloma viability, CellTiter-Glo ATP, 48 h; series mostly up to 45.8 µM. In a few lines: as §1

Sequence of Phospholipid hydroperoxide glutathione peroxidase GPX4 (Homo sapiens) (P36969 whole entry, looked up): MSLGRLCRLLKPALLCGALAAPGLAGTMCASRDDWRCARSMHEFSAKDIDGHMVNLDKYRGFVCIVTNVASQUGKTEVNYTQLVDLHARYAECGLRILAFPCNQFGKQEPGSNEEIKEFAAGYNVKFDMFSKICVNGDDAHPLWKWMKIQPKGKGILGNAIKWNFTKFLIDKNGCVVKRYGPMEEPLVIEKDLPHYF

On to `O=C(O)c1cc(O)c2c(c1)C(=O)c1cccc(O)c1C2=O`, for which the Potency entry in assay [1] is “inactive”.

For the compound `O=C1c2c(O)cc(O)cc2O[C@H](c2cc(O)c(O)c(O)c2)[C@H]1O`, in assay [2], the Potency was 26.4 µM (active).

On to `NC(=O)c1cccc2[nH]c(-c3ccc([C@H]4CCCN4)cc3F)nc12`, for which the Potency entry in assay [3], in assay [4] and in assay [2] was “inactive” in each case. Further, in assay [5], the outcome was inactive.

Regarding `NC(=O)c1ccc2nc(-c3ccc(Oc4ccc(Cl)cc4)cc3)[nH]c2c1`, the Potency in assay [6] is 3.38 µM (active); in assay [2] it was 0.166 µM (active). Moreover, the Potency result in assay [3] and in assay [4] was “inactive” in each case. The call in assay [5] was inactive.

For `O=c1ccn([C@@H]2O[C@H](CO)[C@H](O)[C@H]2O)c(=O)[nH]1`, in assay [2], the Potency result is “inactive”.

On to `O=C1NC(=O)C(=Cc2ccc(-c3ccc(F)cc3)o2)S1`, for which the Potency result in assay [2] was “inactive”.

Take `CN(C)C1CCN(C(=O)c2ccc(NC(=O)Nc3nc(N4CCOCC4)nc(N4CCOCC4)n3)cc2)CC1`: the Potency result in assay [1], in assay [6], in assay [3] and in assay [4] was “inactive” each time. In addition, the compound was called inactive in assay [5]. In assay [2], the Potency is 0.0093 µM (active).

On to `Nc1nc(F)nc2c1ncn2[C@@H]1O[C@H](COP(=O)(O)O)[C@@H](O)[C@H]1O`, for which, in assay [2], the Potency was 1.87 µM (active).

Consider `Cc1ccn(-c2ccc(-c3ncco3)cc2)c(=O)c1-c1ccc2nc(N)ncc2c1`, for which the Potency result in assay [6], in assay [3], in assay [4] and in assay [2] was “inactive” each time.

As to `O=C1c2ccccc2-[n+]2ccc3c([nH]c4ccccc43)c21`, in assay [1], the Potency entry was “inactive”. The Potency in assay [2] is 1.32 µM (active).

Take `NS(=O)(=O)c1cccc2c1C(=O)c1cccc(O)c1C2=O`: the Potency result in assay [1] is “inactive”. Moreover, the figures for the Potency in assay [2] and in assay [7] were 0.935 µM (active) and 0.418 µM (active), respectively.

For `C=C1C(=O)OC(CCCCCCCC)C1C(=O)O` (stereo unspecified), in assay [1], the Potency result is “inactive”. For the same compound, the Potency in assay [7] is 14.8 µM (active).

For `CC(C)(C)OC(=O)N[C@H]1CCCCCC=C[C@@H]2C[C@@]2(C(=O)NS(=O)(=O)C2CC2)NC(=O)[C@@H]2C[C@@H](OC(=O)N3Cc4cccc(F)c4C3)CN2C1=O`, the Potency entry in assay [6], in assay [3], in assay [4], in assay [2] and in assay [7] was “inactive” throughout.

(Values after PubChem BioAssay (NCATS).)
